The panel holds about 83,000 compounds, 20% with a hit somewhere; the sample as a whole holds those more often.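 In brief: 96-well plates, 48 h treatment, single concentration, percent growth endpoint.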 Active and inactive are the calls of the source.

This test concerns NCI-H522 lung. Briefly: NCI-60 one-dose screen, 48 h (100 = growth as untreated, 0 = no growth, -100 = all killed). The settings on record: 10 µM unless noted. The procedure: Growth inhibition of the NCI-H522 human Non-Small Cell Lung tumor cell line is measured as a screen for anti-cancer activity. Cells are grown in 96 well plates and exposed to the test compound for 48 hours. Compounds are tested at a single concentration, which is 10^-5 M for most compounds. The reported endpoint is percent growth (GI% or GIPRCNT), where numbers from 0 - 100% represent growth inhibition, and numbers from -100% - 0 represent cell death. For example, a value of 40 represents 60% growth inhibition. A value of 0 means no net growth occurred over the course of the experiment. A value of -40 indicates 40% of cells at the beginning of the experiment died by the end of the experiment. A value of -100 means all cells are dead at the end of the experiment.
NCI-60 Human Tumor Cell Lines Screen was performed using the standard one-dose NCI protocol, which is described in more detail at https://dtp.cancer.gov/discovery_development/nci-60/default.htm.
Compounds with GIPRCNT values below 10 were considered active. Activity score was based on GIPRCNT using the following formula: […]
Score is 0 for GIPRCNT values of 100 or above, 50 for GIPRCNT values of 0, and 100 for GIPRCNT values of -100.
For the compound `C=C=[CH][Sn]([c]1ccccc1)([c]1ccccc1)[c]1ccccc1`, the growth was -69.4% (active). For `CN1CCN(C(=O)COc2ccc(/C=C3\CC4C5CC=C6CC(Cl)CCC6(C)C5CCC4(C)C3=O)cc2)CC1` (stereo not given), the growth was 61.5% (inactive).

Consider `CCCCN(CCCC)CC(O)c1ccccc1` (stereo not given), for which the growth is 112% (inactive). As to `CNC(=O)O/N=C(/C)c1ccc(Cl)cc1`, the growth is 96.5% (inactive). Consider `CCN(CC)CCOc1c(C(C)C)cccc1C(C)C`, for which the growth is 93.3% (inactive). The figure for `C[C@@H]1O[C@@H](O[C@H]2CC[C@@]3(C)[C@H](CCC4[C@@H]3C(O)C[C@]3(C)[C@@H](c5ccc(=O)oc5)CC[C@]43O)C2)[C@H](O)[C@H](O)[C@H]1O` (stereo not given in full) is -87% (active); for `CNC(=O)Oc1cc(C(C)C)ccc1Sc1ccc(C(C)C)cc1OC(=O)NC` it is 75.7% (inactive); for `O=S(=O)(Cl)c1ccccc1` (tested in a mixture with another compound) it is 89.1% (inactive).

In the case of `O=C(CI)Nc1ccc(Br)cc1`, the growth is -85% (active).

For the compound `C1CN1c1nc(N2CC2)nc(N2CC2)n1`, the growth is -12.1% (active).

Turning to `[Br][Pb]([c]1ccccc1)([c]1ccccc1)[c]1ccccc1`, the growth is -92.3% (active).

Turning to `[O]=[Sn]([CH]1CCCCC1)[CH]1CCCCC1`, the growth was -72.6% (active). As to `O=S(=O)(c1ccc(Cl)cc1)C(Cl)(Cl)Cl`, the growth was 11% (inactive). `O=C(CCc1ccco1)NC1CCN(CC2(c3ccc(Cl)cc3)CCC2)CC1`: the growth is -22.2% (active).

Consider `CN=C(NN)NN`, for which the growth is 107% (inactive).

For `COc1cc[c]([Hg][Cl])cc1`, the growth was -73.8% (active). With `COc1cc2c(cc1OC)CN(C)C(C)C2` (stereo not given), the growth was 82.3% (inactive). Turning to `CC12CCC3C(CC=C4CC(O)CCC43C)C1C/C(=C\N1CCOCC1)C2=O` (stereo not given), the growth is 83.3% (inactive). On to `COc1ccc(OC)c(/C=C(/C)[N+](=O)[O-])c1`, for which the growth was -78.1% (active). As to `C[C@]12CCC(=O)CC1CC[C@@H]1C2CC[C@@]2(C)C1CC[C@@H]2OC(=O)CC[Se][Se]CCC(=O)O[C@H]1CCC2[C@@H]3CCC4CC(=O)CC[C@]4(C)C3CC[C@@]21C` (stereo not given in full), the growth was 88.3% (inactive). Regarding `CC(C)(C)NCC(O)c1ccccc1Cl` (stereo not given), the growth was -37.2% (active). Turning to `O=S(=O)(O)c1ccc(-c2ccc([As](=O)(O)O)cc2)cc1`, the growth is 88.8% (inactive). In the case of `C[C@]12CC[C@H]3[C@@H](C[C@@H]4N=C(c5ccc(O)cc5)S[C@@]45C[C@H](O)CC[C@]35C)[C@@H]1CC[C@@H]2O`, the growth was 41.2% (inactive).

As for `CC[C@]12C=CCN3CC[C@@]4(c5ccc(OC)cc5N(C)[C@H]4[C@@](O)(C(=O)OC)[C@@H]1OC(=O)CCCN1CCN(CCCC(=O)O[C@@H]4[C@]5(CC)C=CCN6CC[C@@]7(c8ccc(OC)cc8N(C)[C@H]7[C@@]4(O)C(=O)OC)[C@@H]65)CC1)[C@@H]32`, the growth was -79.9% (active).

As for `CC(=O)OC1CCC2(C)C(=CCC3C4CC(CN5CC5)C(=O)C4(C)CCC32)C1` (stereo not given), the growth was -78.4% (active). Turning to `O=C(C(=O)N1CCCC1)c1cn(CCCCCn2cc(C(=O)C(=O)N3CCCC3)c3ccccc32)c2ccccc12`, the growth was 89.5% (inactive). Take `c1ccc2nc(OCCN3CC3)ccc2c1`: the growth is 47.1% (inactive). The figure for `CCOc1ccc(C(O)CN(C)Cc2ccccc2)cc1Cl` (stereo not given) is 97.1% (inactive); for `O=C1NC(=O)C(O)(C2(O)C(=O)NC(=O)NC2=O)C(=O)N1` it is 94.3% (inactive). Consider `c1ccc(CCN2CCCCC2Cc2ccccc2)cc1` (stereo not given), for which the growth was 83.5% (inactive). The same measure for `COC[CH2][Hg][C]#[C][Hg][CH2]COC`: 96.9% (inactive); for `CN1CC2CCC(C1)C2=O`: 92.1% (inactive). For the compound `CC12CCC(=O)C=C1C(O)CC1C2CCC2(C)C(O)CCC12` (stereo not given), the growth was 106% (inactive). With `CCOc1cc(/C=N\Nc2nnc(C)n2N)c(C)cc1N(CCCl)CCCl`, the growth is 15% (inactive). With `CC(=O)O[C@@H]1C2=C(C)C3(CC3)[C@@](C)(O)C(=O)C2=C[C@@]1(C)CO`, the growth was -36.6% (active).

For the compound `CC(=O)Nc1ccc(C=C2C(=O)NC(=O)NC2=O)cc1`, the growth is 104% (inactive).

Take `CCCCn1cc(C(=O)/C(C#N)=C/c2cc3ccccc3nc2Cl)c2cc(OC)ccc21`: the growth was 99.6% (inactive). On to `C#CC1(O)CCC2(C)C(CCC3C4CCC(=O)C4(C)CCC32)C1` (stereo not given), for which the growth is 86.9% (inactive).

Regarding `CC(=O)O[C@H]1CC[C@H]2[C@@H]3CC[C@H]4CC=C(C)C[C@]4(C)[C@H]3CC[C@]12C`, the growth is 92.4% (inactive).

For `Cc1ccc(C(=O)C2CN(C)CCC2(O)c2ccc(C)cc2)cc1` (stereo not given), the growth is 111% (inactive).

Values taken from PubChem BioAssay (NCI).
